Assay outcomes from PubChem BioAssay.
PLK1 PBD block: qHTS for Inhibitors of PLK1-PDB (polo-like kinase 1 - polo-box domain): Primary Screen; Serine/threonine-protein kinase PLK1 (Homo sapiens), P53350; Plk1 PBD binding of FITC phosphopeptide, fluorescence polarization; Potency, µM, inactives show max response, negative = inhibition, most hits filed as inhibitors; 360,000 compounds, 2.8% hits; also: potency is read from the fitted curve at half-maximal effect; series mostly up to about 57 µM; % is scaled to controls: 0 for no effect and ±100 for the full control effect; nearly all actives have a fitted effect of over 65% in size
BAZ2B inh: qHTS Assay for Inhibitors of BAZ2B; Potency, µM (series often up to 114 µM), inactives show at the top dose activity change, negative = inhibition, most hits filed as inhibitors; AID 504333, 2011; Bromodomain adjacent to zinc finger domain protein 2B (Homo sapiens), Q9UIF8; AlphaScreen BAZ2B-H3K14Ac peptide displacement; 360,000 compounds, 4.4% hits; also: potency is read from the fitted curve at half-maximal effect; % is scaled to controls: 0 for no effect and ±100 for the full control effect; nearly all actives have a fitted effect of over 60% in size
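Multi-concentration screen (max 110 uM) measuring displacement of acetylated histone H3 peptide from BAZ2B by AlphaScreen, using 50 nM protein, 50 nM peptide and 10 ug/mL streptavidin donor plus Ni-chelate acceptor beads.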
JMJD2A Tudor: qHTS Assay for Inhibitors of JMJD2A-Tudor Domain; AlphaScreen JMJD2A-Tudor / H3K4me3 peptide binding; Potency, µM (titrated, usually from 114 µM), for inactives: at the highest dose activity change, negative = inhibition, usual class: inhibitors; 390,000 compounds, 4.4% hits; Lysine-specific demethylase 4A (Homo sapiens), O75164; AID 504339, 2011; also: potency is read from the fitted curve at half-maximal effect; % is scaled to controls: 0 for no effect and ±100 for the full control effect; nearly all actives have a fitted effect of over 50% in size
G9a inh: qHTS Assay for Inhibitors of Histone Lysine Methyltransferase G9a; Histone-lysine N-methyltransferase EHMT2 (Homo sapiens), Q96KQ7; G9a H3K9 monomethylation, AlphaScreen, 2 h; Potency, µM (highest dose often 102 µM), without a hit: top-dose activity, negative = inhibition, usual class: inhibitors; 350,000 compounds, 8.8% hits; AID 504332, 2011; also: potency is read from the fitted curve at half-maximal effect; % is scaled to controls: 0 for no effect and ±100 for the full control effect; nearly all actives have a fitted effect of over 75% in size
Target sequence (Q96KQ7 913-1193 limits assumed): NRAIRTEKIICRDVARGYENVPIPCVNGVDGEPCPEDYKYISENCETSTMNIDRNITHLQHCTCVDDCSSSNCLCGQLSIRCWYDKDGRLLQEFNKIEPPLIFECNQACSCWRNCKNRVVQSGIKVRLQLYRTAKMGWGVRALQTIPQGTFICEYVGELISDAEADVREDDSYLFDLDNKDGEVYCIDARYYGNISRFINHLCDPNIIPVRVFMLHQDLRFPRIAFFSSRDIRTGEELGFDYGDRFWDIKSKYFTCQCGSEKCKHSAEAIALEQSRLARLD
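Using a bead-based AlphaScreen, monomethylated H3K9 product from 2 h room-temperature reactions (G9a 20 nM, peptide 500 nM, SAM 20 uM) was detected with 0.5 ug/mL rabbit anti-H3K9me1 antibody.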
PI5P4K alpha inh: qHTS for Inhibitors of phosphatidylinositol 5-phosphate 4-kinase (PI5P4K) | PI5P4Kalpha enzyme, ADP-Glo luminescence, 60 min; stronger effect = lower value | AID 652105, 2013 | 330,000 compounds, 1.2% hits | Phosphatidylinositol 5-phosphate 4-kinase type-2 alpha (Homo sapiens), P48426 | max response, %; active = max response of -50% or lower; inconclusive = between -30% and -50%; inactive = -30% or higher; also: value at the top dose of about 77 µM; % is scaled to controls: 0 for no effect and ±100 for the full control effect
Target sequence (P48426 whole entry, looked up): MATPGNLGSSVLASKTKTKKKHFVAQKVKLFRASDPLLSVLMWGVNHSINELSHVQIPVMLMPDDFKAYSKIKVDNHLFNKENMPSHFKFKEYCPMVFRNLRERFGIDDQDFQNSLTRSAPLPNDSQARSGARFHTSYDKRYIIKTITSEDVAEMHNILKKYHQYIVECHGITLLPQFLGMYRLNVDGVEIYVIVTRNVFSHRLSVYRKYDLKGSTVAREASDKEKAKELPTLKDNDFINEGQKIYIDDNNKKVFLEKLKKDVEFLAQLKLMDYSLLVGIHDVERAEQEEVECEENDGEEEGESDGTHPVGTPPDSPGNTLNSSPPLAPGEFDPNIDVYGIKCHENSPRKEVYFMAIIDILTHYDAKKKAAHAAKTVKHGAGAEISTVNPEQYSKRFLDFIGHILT
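Quantitative HTS of the MLSMR library against PI5P4Kalpha with substrate. ATP added last at 5 microM final; room temperature, 60 minutes. Remaining ATP depleted, ADP converted and read as luminescence.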
HP1b chromo inh: HTS for Inhibitors of HP1-beta Chromodomain Interactions with Methylated Histone Tails. Chromobox protein homolog 1 (Homo sapiens), P83916. AlphaScreen HP1-beta / biotin-H3K9me3 peptide binding. Potency, µM (series often up to 114 µM), for the others: at the highest dose activity change, negative = inhibition, usual class: inhibitors. 390,000 compounds, 0.56% hits. AID 540317, 2011; also: potency is read from the fitted curve at half-maximal effect; nearly all actives have a fitted effect of over 70% in size
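Compound inhibition of the preformed complex between 50 nM HP1-beta and 50 nM biotinylated H3K9me3 peptide was read by AlphaScreen. Buffer was PBS pH 7.4 with 0.01% Tween-20. Incubations ran 30 min at room temperature, with 10 ug/mL donor/acceptor beads.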
The depositor's hits bear a star; ? = inconclusive; nt = not tested or not shown; [ ] = remark or other dose. Only some compounds are listed: those with a hit (about 12% of all), similar ones and a draw of the others. Unless noted, calls follow the shape of the dose curve; as a rule, active = well fitted curve in the direction sought with a large enough effect; inconclusive = small, poorly fitted or top-dose-only effect, or another doubt; inactive = no such curve, though single readings can be large; an effect the other way counts as inactive or inconclusive.

SMILES	PLK1 PBD block	BAZ2B inh	JMJD2A Tudor	G9a inh	PI5P4K alpha inh	HP1b chromo inh
CCOC(=O)c1c(NC(=O)c2ccco2)sc2c1CCCC2	26.7µM*	nt	?	7.4%[59 µM]	-7.3	-12.8%
COc1ccc(N2CCN(c3nc(-c4cccs4)nc4ccccc34)CC2)cc1	-6.1%	?	?	20µM*	0.0	?
CCn1c(=O)n(CC)c2cc(N3CCCC3)c(NC(=O)c3ccc(C)cc3)cc21	2.5%	?	?	56.2µM*	-7.2	-9.4%[57 µM]
Oc1c(Br)cc(Br)cc1/C=N/c1nccs1	29.9µM*	?	-22.7%	1.58µM*	-55.3*	19.6%
O=C(COC(=O)/C=C/c1ccco1)Nc1ccccc1	-2.2%	?	-22.8%	56.2µM*	-18.4	-1.7%
COc1ccc(CNC(=O)Cn2c(=O)n3nc(-c4ccc(OC)cc4)nc3c3ccccc32)cc1	nt	1.5%	-9.1%	-3.4%[59 µM]	nt	19.3%
COc1ccccc1N1CCN(C2CCN(C(=O)COc3cccc(C)c3)CC2)CC1	-7.8%	79.4µM*	5.62µM*	8.91µM*	2.5	?
CCCCNC(=O)C(CC)Sc1nc2ccccc2c(=O)n1CCc1ccc(OC)c(OC)c1 (stereo not drawn)	nt	-4.5%	-8.3%	15.0%[59 µM]	nt	33.4%
O=C(Cc1cccs1)N/N=C/C=C/c1ccco1	?	44.7µM*	?	39.8µM*	-58.2*	28.2µM*
COC(=O)C(C(=O)OC)c1ccccc1NC(=O)OCc1ccccc1	0.1%	nt	nt	nt	-3.5	nt
CC(Sc1nc2c([nH]c3ccccc32)c(=O)n1-c1ccccc1)c1ccccc1 (stereo not drawn)	nt	-30.1%	?	-27.8%[59 µM]	nt	5.8%[57 µM]
COc1c(F)c(F)c(C(=O)Nc2ccccc2N2CCN(C(=O)C(C)C)CC2)c(F)c1F	-2.4%	-28.2%	-19.4%	-1.2%[12.7 µM]	20.1	7.7%
CNc1nc(-c2ccccc2C)nc2ccccc12	nt	nt	nt	-1.5%[0.501 µM]	nt	nt
CCCOc1ccc(N2C(=O)CC(NCC(=O)OCC)C2=O)cc1 (stereo not drawn)	-20.1%	nt	-9.9%	nt	-1.1	27.0%
COc1ccc(-n2c(Cc3cccn3C)nnc2SCC(=O)Nc2nccs2)cc1	-0.4%	?	-35.0%	?	-2.3	5.9%
CN(CCOCCOc1ccc2ccccc2c1)Cc1ccccc1	-6.1%	-15.3%	-17.5%	3.5%[59 µM]	-0.4	73.7%
Nc1nnc(CC(c2ccccc2)c2ccccc2)s1	-4.4%	-7.5%	-19.1%	-1.6%[59 µM]	nt	8.9%
Cc1ccccc1N1CC(C(=O)Nc2ccc(S(=O)(=O)NCC3CCCO3)cc2)CC1=O (stereo not drawn)	?	-0.3%	89.1µM*	-3.1%	0.1	6.2%
CCOC(=O)c1c(-c2ccccc2)csc1NC(=O)/C(C#N)=C/c1ccc(O)c(OC)c1	25.5%	?	-31.8%	39.8µM*	?	?
Cc1ccc(S(=O)(=O)c2nc(-c3ccccc3F)oc2N2CC(C)OC(C)C2)cc1 (stereo not drawn)	-5.7%	?	-30.6%	39.8µM*	-5.0	11.4%
COc1ccccc1NC(=O)Nc1nc(CC(=O)Nc2ccc(N(C)C)cc2)cs1	-9.9%	12.6µM*	25.1µM*	11.2µM*	-6.6	39.8µM*
C=CCOC(=O)C1=C(C)NC(SCC(=O)Nc2ccc(C)c(Cl)c2)=C(C#N)C1c1ccco1 (stereo not drawn)	-7.4%	7.6%	-18.0%	-13.6%	3.2	32.8%
C=CCn1c(-c2csc(-c3ccc(Cl)cc3)n2)n[nH]c1=S	-12.1%	13.7%	-9.4%	?	-9.1	36.8%
CCOc1cccc(C(=O)Nc2ccc(-c3nc4cc(C)cc(C)c4o3)cc2)c1	nt	1.9%	-13.1%	-13.3%[59 µM]	nt	17.3%
CC(C)(C)OC(=O)NS(=O)(=O)Nc1ccccc1Br	nt	nt	35.5µM*	nt	nt	-5.5%
SMILES	PLK1 PBD block	BAZ2B inh	JMJD2A Tudor	G9a inh	PI5P4K alpha inh	HP1b chromo inh
CCOC(=O)c1c(-c2ccc(C)cc2)csc1NC(=O)c1cc2ccccc2oc1=O	6.1%	39.8µM*	-5.0%	3.4%[0.501 µM]	4.8	15.0%
O=C(c1cccc(Cl)c1)N1CCC(N2CCC(C(=O)N3CCOCC3)CC2)CC1	-2.8%	2.5%	-2.7%	nt	-2.2	43.7%
COc1cccc(NC(=S)/C(=C(\[O-])c2ccc(C)c([N+](=O)[O-])c2)[n+]2ccccc2)c1	-27.3%	?	?	?	2.3	-22.4%
Cc1ccc(CNC(=O)CCn2cc(-c3ccc(F)cc3)nc2-c2ccncc2)cc1	0.7%	-13.0%	-28.9%	-4.3%[2.33 µM]	11.4	12.0%
c1ccc(Cc2nn3c(Cn4nnc5ccccc54)nnc3s2)cc1	8.44µM*	-0.7%	-28.9%	8.91µM*	nt	-40.7%
Cc1nnc(SC(C)C(=O)Nc2ccc(Cl)cc2Cl)[nH]c1=O (stereo not drawn)	-20.0%	nt	-2.4%	nt	4.8	30.9%
Cc1[nH]nc2c1C(c1ccsc1C)C(C#N)=C(N)O2 (stereo not drawn)	-15.5%	1.3%	-23.9%	79.4µM*	nt	12.0%
COc1ccc(C(=O)c2cn(Cc3ccc(F)cc3)c3ccc(C)cc3c2=O)cc1	nt	-26.5%[57.1 µM]	-11.8%	-7.6%[59 µM]	nt	24.2%
COc1ccc(N2CCN(CC(=O)Nc3ccccc3C(=O)NCc3ccccc3)CC2)cc1	-2.7%	44.7µM*	56.2µM*	?	0.1	?
CCN(CC)C(=O)CSc1nc(-c2ccc(C)cc2)nc2c1Cc1c(CO)cnc(C)c1O2	nt	44.7µM*	?	14.1µM*	nt	-1.5%
CCc1ccc(CN2CCC(n3nccc3NC(=O)c3ccccc3OC)CC2)o1	2.1%	nt	nt	nt	3.0	nt
O=C1c2nccnc2C(=O)N1c1ccc(C(F)(F)F)cc1	-6.1%	-38.6%	-13.6%	50.1µM*	0.6	25.4%
O=S(=O)(Nc1ccc(N2CCCCC2)cc1)c1ccc(F)cc1	-1.8%	79.4µM*	?	nt	-3.8	?
Cn1c2ccccc2c2nnc(SCC(=O)Nc3cccc(C(=O)O)c3)nc21	-5.8%	-18.3%	-19.9%	1.4%	-6.8	34.9%
COc1ccc(C2NC(c3ccc(OC)cc3)C(C)C(=O)C2C)cc1 (stereo not drawn)	-2.8%	5.6%	16.1%	28.7%	10.5	25.1%
COc1ccc(NCC(=O)N/N=C(\C)c2cc3ccccc3o2)cc1	0.6%	35.5µM*	?	15.8µM*	5.7	-17.9%
Cc1cc(=O)n2[nH]c(SCc3ccccc3Cl)nc2n1	-9.9%	1.1%	-5.3%	4.8%	5.8	61.5%
Cc1cc(OCc2nc3ccccc3s2)ccc1N	10.6µM*	39.8µM*	?	10µM*	-12.2	?
Cc1ccc(/C=N/Nc2ccc(Cl)c(C(=O)O)c2)s1	-18.8%	?	-25.3%	?	-10.0	6.6%
CC(C)(C)C1CCc2onc(C(=O)Nc3ccc(F)cc3F)c2C1 (stereo not drawn)	-3.8%	7.2%	1.9%	19.0%[59 µM]	nt	63.5%
O=c1cc(CN2CCCc3ccccc32)nc2sccn12	?	-14.2%	-21.8%	?	2.2	21.1%
